Bioassay records deposited in PubChem BioAssay by National Center for Advancing Translational Sciences (NCATS).
JMJD2A Tudor inh: qHTS Assay for Inhibitors of JMJD2A-Tudor Domain. Potency, µM (titrated, usually from 114 µM), inactives show top-dose activity change, negative = inhibition, actives largely listed as inhibitors. 390,000 tested, 4.4% active. AlphaScreen JMJD2A-Tudor / H3K4me3 peptide binding. Lysine-specific demethylase 4A (Homo sapiens), O75164; note: % is set by controls: 0 for no effect and ±100 for the full control effect; nearly all actives have a fitted effect of over 50% in size
VDR inh: Inhibitors of the vitamin D receptor (VDR): qHTS | Vitamin D3 receptor (Homo sapiens), P11473 | VDR-SRC2-3 peptide fluorescence polarization, 2 h | Potency, µM, without a hit: max response, negative = inhibition, most hits filed as inhibitors | 400,000 tested, 0.93% active; note: % is set by controls: 0 for no effect and ±100 for the full control effect
Target sequence (P11473 whole entry, looked up): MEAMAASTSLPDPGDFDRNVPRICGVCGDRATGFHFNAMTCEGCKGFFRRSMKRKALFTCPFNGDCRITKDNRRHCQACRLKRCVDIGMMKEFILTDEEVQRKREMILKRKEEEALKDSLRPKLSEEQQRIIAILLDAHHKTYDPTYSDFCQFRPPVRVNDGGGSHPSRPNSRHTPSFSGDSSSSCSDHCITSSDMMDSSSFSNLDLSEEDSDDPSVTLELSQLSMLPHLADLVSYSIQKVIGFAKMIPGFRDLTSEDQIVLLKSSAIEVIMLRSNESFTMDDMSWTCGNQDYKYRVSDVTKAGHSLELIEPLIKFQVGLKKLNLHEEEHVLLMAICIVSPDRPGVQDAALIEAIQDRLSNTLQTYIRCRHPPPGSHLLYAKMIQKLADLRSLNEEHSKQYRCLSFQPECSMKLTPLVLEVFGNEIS
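FP read-out; VDR + SRC2-3 coactivator peptide; 23 nl compound by pintool; 2 h RT incubation; reagents held at 4 deg C, protected from light.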
BAZ2B inh: qHTS Assay for Inhibitors of BAZ2B; Bromodomain adjacent to zinc finger domain protein 2B (Homo sapiens), Q9UIF8; AlphaScreen BAZ2B-H3K14Ac peptide displacement; Potency, µM (highest dose often 114 µM), without a hit: top-dose activity change, negative = inhibition, actives largely listed as inhibitors; 360,000 tested, 4.4% active; note: % is set by controls: 0 for no effect and ±100 for the full control effect; nearly all actives have a fitted effect of over 60% in size
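AlphaScreen luminescence quantifies BAZ2B engagement of H3K14Ac peptide; the protein and biotinylated peptide are both at 50 nM final, buffer PBS pH 7.4 with 0.01% Tween-20, all steps at room temperature.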
G9a inh: qHTS Assay for Inhibitors of Histone Lysine Methyltransferase G9a | Histone-lysine N-methyltransferase EHMT2 (Homo sapiens), Q96KQ7 | G9a H3K9 monomethylation, AlphaScreen, 2 h | Potency, µM (highest dose often 102 µM), inactives show at the top dose activity, negative = inhibition, actives largely listed as inhibitors | 350,000 tested, 8.8% active; note: % is set by controls: 0 for no effect and ±100 for the full control effect; nearly all actives have a fitted effect of over 75% in size
Target sequence (Q96KQ7 913-1193 limits assumed): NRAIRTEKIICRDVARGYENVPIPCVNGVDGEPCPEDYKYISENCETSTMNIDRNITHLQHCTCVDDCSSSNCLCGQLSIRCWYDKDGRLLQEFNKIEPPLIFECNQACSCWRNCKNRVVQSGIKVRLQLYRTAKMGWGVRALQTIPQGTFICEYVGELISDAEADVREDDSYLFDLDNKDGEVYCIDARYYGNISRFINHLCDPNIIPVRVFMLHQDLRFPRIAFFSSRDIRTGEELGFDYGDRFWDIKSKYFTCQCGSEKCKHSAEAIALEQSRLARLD
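Compounds were preincubated with 20 nM G9a for 15 min, after which biotinylated H3K9 peptide (500 nM) and SAM (20 uM) started a 2 h room-temperature reaction. Monomethylated product was quantified by antibody-based AlphaScreen chemiluminescence.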
PLK1 PBD block: qHTS for Inhibitors of PLK1-PDB (polo-like kinase 1 - polo-box domain): Primary Screen | AID 720504, 2013 | Plk1 PBD binding of FITC phosphopeptide, fluorescence polarization | 360,000 tested, 2.8% active | Potency, µM, inactives show max response, negative = inhibition, actives largely listed as inhibitors | Serine/threonine-protein kinase PLK1 (Homo sapiens), P53350; note: series mostly up to about 57 µM; % is set by controls: 0 for no effect and ±100 for the full control effect; nearly all actives have a fitted effect of over 65% in size
HP1b binding inh: HTS for Inhibitors of HP1-beta Chromodomain Interactions with Methylated Histone Tails; 390,000 tested, 0.56% active; Potency, µM (series often up to 114 µM), without a hit: at the top dose activity change, negative = inhibition, actives largely listed as inhibitors; AlphaScreen HP1-beta / biotin-H3K9me3 peptide binding; Chromobox protein homolog 1 (Homo sapiens), P83916; AID 540317, 2011; note: nearly all actives have a fitted effect of over 70% in size
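AlphaScreen: HP1-beta (50 nM) preformed 30 min with biotin-H3(1-18)K9me3 peptide (50 nM) in PBS pH 7.4, 0.01% Tween-20. Compound added for 30 min at RT, then streptavidin donor/nickel chelate acceptor beads (10 ug/mL) for 30 min.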
* marks the source's active call; other numbers are inactive results; ? = inconclusive; · = not tested or not shown; [ ] = remark or other dose. Shown are actives, neighbours in structure and some others; about 11% of the full set was active somewhere. Calls come from the whole dose curve; as a rule, active = well fitted curve in the direction sought with a large enough effect; inconclusive = small, poorly fitted or top-dose-only effect, or another doubt; inactive = no such curve, though single readings can be large; an effect the other way counts as inactive or inconclusive. Potency is the fitted concentration of half-maximal effect.

SMILES	JMJD2A Tudor inh	VDR inh	BAZ2B inh	G9a inh	PLK1 PBD block	HP1b binding inh
CC(C)C[C@@H](CN)NC(=O)c1nc[nH]c1C(=O)N[C@@H](CC(C)C)C(=O)CNC[C@H](C)NC(=O)c1nc[nH]c1C(=O)N[C@@H](CC(=O)O)C(=O)O	79µM*	12%	·	·	-23%	54%
CN(C)c1ccc(CNC(=O)C2CCN(Cc3cc4ccccc4n3Cc3ccccc3)CC2)cc1	11µM*	17%	3.5µM*	11µM*	·	-22%
CCOc1cc(/C=N/N=C2/NC(=O)C(CC(=O)O)S2)ccc1OCc1ccc(Cl)cc1Cl (stereo not drawn)	40µM*	5%	28µM*	·	27µM*	45µM*
CCc1cc(C(c2ccncc2)N2CCN(C)CC2)c(NC(=O)c2ccccc2)s1 (stereo not drawn)	-35%	-12%	?	40µM*	-13%	16%
CCOC(=O)Cn1c(=O)n(CC2CCCO2)c2nc(-c3c(F)cccc3Cl)nc(C(N)=O)c21 (stereo not drawn)	-13%	10%	-2%	13%[59 µM]	·	26%[57 µM]
COc1ccc(OCCN(C)Cc2ccccc2)cc1	-26%	7%	4%	?	-4%	10%
N=C1/C(=C/c2ccc(-c3cccc(C(=O)O)c3)o2)C(=O)N=C2SC=C(c3ccccc3)N12	22µM*	-21%	13µM*	40µM*	15µM*	?
COc1ccc(NC2=C3CCCC=C3N(c3ccc(OC)cc3)C2=O)cc1	?	-19%	-32%	40µM*	?	6%
O=C(Nc1ccc2c(c1)OCCO2)C1c2ccccc2OCC(=O)N1CC(F)(F)F (stereo not drawn)	·	·	·	·	-13%	·
O=C(Cn1ncc2c3ccccc3n(Cc3ccc(F)cc3)c2c1=O)NCCCN1CCCCC1	-16%	-5%	-14%	-8%[59 µM]	·	14%
CCSc1ccccc1C(=O)N=C1NC(=O)CC2C(=O)NCCN12 (stereo not drawn)	-6%	-9%	-16%	-5%	7%	25%
Cc1cc(C)cc(N(CC(=O)N2CCCCCC2)S(C)(=O)=O)c1	-1%	14%	1%	7%	-16%	56%
CCOc1ccc(-n2c(=O)c3c(C)c(C)sc3n(Cc3ccccc3C)c2=O)cc1	-12%	9%	3%	8%[59 µM]	·	12%
Cc1oc(C(=O)O)cc1COc1ccc2c3c(c(=O)oc2c1C)CCC3	2%	14%	13µM*	50µM*	-9%	17%
COc1ccc(-c2nnc(SCC#N)o2)cc1	-9%	1%	-2%	-43%	-6%	21%
O=C(O)COc1ccccc1C=NNc1ccc([N+](=O)[O-])cc1S(=O)(=O)Nc1ccc(Cl)cc1	-33%	?	·	·	24µM*	-6%
FC(F)(F)c1cnc(Sc2nnc(-c3cccs3)n2CC2CCCO2)c(Cl)c1 (stereo not drawn)	-8%	-8%	-27%	-36%[12.7 µM]	1%	15%
Cc1cc(Nc2ccc(N3CCC(C)CC3)cc2)n2ncnc2n1	?	11%	56µM*	-50%[12.7 µM]	-5%	1%
O=C(c1cc(C(F)(F)F)cc(C(F)(F)F)c1)N1CCC2(CC1)CN(Cc1ccccc1)C2	·	-3%	·	-7%[12.7 µM]	·	·
CSc1nc(C)c(C(=O)C[n+]2ccccc2)cc1C#N	-12%	2%	0.79µM*	·	-10%	12%
O=C(/C=C/c1ccc(Cl)cc1)Nc1ccc(N2CCOCC2)cc1	?	?	-11%	-3%[59 µM]	24µM*	-18%
Cc1cc(Br)ccc1NC(=O)CN1C(=O)C2CC=CCC2C1=O (stereo not drawn)	?	-18%	-9%	0.79µM*	-24%	7%
O=C(NNc1ccccn1)C(=O)NNS(=O)(=O)c1ccc(Cl)cc1	-18%	6%	56µM*	30%	-7%	31%
O=C(CCN1CCC2CCC(C2)C1)c1ccc(F)cc1 (stereo not drawn)	-23%	?	·	·	8.4µM*	50%
COc1ccc(-c2csc(N(CCCN3CCOCC3)C(=O)c3ccco3)n2)cc1	100µM*	0%	?	2%[59 µM]	-7%	?
SMILES	JMJD2A Tudor inh	VDR inh	BAZ2B inh	G9a inh	PLK1 PBD block	HP1b binding inh
O=C(Nc1ccc(F)cc1)c1nc(SCc2ccccc2F)ncc1Cl	-11%	8%	2%	0%[59 µM]	·	24%
CCOC(=O)c1[nH]c(C)c(/C(O)=C2\C(=O)C(=O)N(CCN(C)C)C2c2ccco2)c1C (stereo not drawn)	?	23%	-36%	-41%[12.7 µM]	-1%	23%
CN(C)c1ccc(/C=C/C(=O)c2cc(Cl)ccc2O)cc1	13µM*	-7%	6.3µM*	4µM*	9%	?
Cc1ccc(C(=O)NC2CCN(CCCC(=O)c3ccc(F)cc3)CC2)cc1	-14%	15%	?	23%	13%	18%
O=C(CN1CCCCCC1)NCCc1ccc(F)cc1	3.5µM*	6%	50µM*	8.9µM*	-16%	?
CN(C)CCNc1oc(COc2ccc(Cl)cc2Cl)nc1C#N	-35%	3%	-8%	·	-6%	10%
Cc1ccc2nc(C)cc(N/N=C/c3cccc(O)c3)c2c1	-21%	6%	?	0%	-7%	20%
CCn1c2ccccc2c2cc(CN3CCN(S(=O)(=O)Cc4ccccc4)CC3)ccc21	1µM*	-7%	79µM*	7.1µM*	2%	?
COc1cc2c(cc1OC)C(COc1ccc3c(C)cc(=O)oc3c1)N(C(=O)c1cccc(OC)c1OC)CC2 (stereo not drawn)	?	-10%	1%	6%[59 µM]	·	11%
Cc1ccc(S(=O)(=O)CC(=O)Nc2nnc(C(C)(C)C)s2)cc1	?	9%	4%	22µM*	?	-14%
C[C@H](CO)N1C[C@H](C)[C@@H](CN(C)S(=O)(=O)c2ccc(Cl)cc2)Oc2ccc(NS(=O)(=O)c3ccccc3)cc2CC1=O	-26%	-8%	·	·	-1%	27%
CCn1c(N)c(C(=O)NCC2CCCO2)sc1=S (stereo not drawn)	?	35µM*	79µM*	-119%[12.7 µM]	4.7µM*	11µM*
CC[C@@H](C)[C@H](CNC)NC[C@@H](Cc1cccc2ccccc12)NCCc1cccc(C(F)(F)F)c1	?	-25%	?	45µM*	-15%	10%
CCN1CCN(C(=O)Cn2ncc3c([nH]c4ccccc43)c2=O)CC1	-2%	-7%	-17%	-8%	-10%	26%
Cc1ccc(C(O)CCc2ccc(N)cc2)cc1 (stereo not drawn)	-20%	-12%	-24%	2%	2%	21%
Cc1c(-n2c(SCC(N)=O)nc3ccccc3c2=O)c(=O)n(-c2ccccc2)n1C	6%	14%	2%	24%	-19%	3%
COc1ccc2c(c1)c(=O)oc1cc(OCC(=O)N3CCC(C)CC3)ccc12	50µM*	0%	?	8.9µM*	-29%	-45%
CCCCNc1cc(NC2CCCCC2)c2c3c(onc13)-c1ccccc1C2=O	10µM*	?	1.8µM*	2µM*	·	?
